Results on 35 compounds are retold here after PubChem BioAssay (NCI).

Molecules are shown by their SMILES. About 83,000 compounds went through this panel and 20% of them were active in at least one assay; those are over-represented in the sample as a whole.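 A percent growth of 40 corresponds to 60% growth inhibition; 0 means no net growth; -100 means all cells died. Active threshold: below 10.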 Unmarked numbers belong to inactive results. Calls of active or inactive are those of the source.

In one assay the test system is ACHN renal. As to the kind of experiment: NCI-60 one-dose screen, 48 h (100 = growth as untreated, 0 = no growth, -100 = all killed). To be noted: 10 µM unless noted.
On to `C[C@]12CCC(=O)C=C1CCC1C2[C@@H](O)C[C@@]2(C)C1CC[C@]2(O)C(=O)COC(=O)CCC(=O)O` (stereo partly drawn), for which the growth was 102%.
With `CCOC(=O)/C=C1/SC(=Nc2ccc(C#N)cc2)N(Cc2ccco2)C1=O`, the growth was -78.6% (active).
As for `C[C@H](C(=O)N[C@@H](Cc1ccc(-c2ccccc2)cc1)C(=O)NC1CC(C)(C)NC(C)(C)C1)c1ccc(-c2ccccc2)c(F)c1`, the growth is -86.9% (active).
Take `Nc1ccccc1C#Cc1ccccc1C#Cc1ccc(OCCCCCCOc2ccc(C#Cc3ccccc3C#Cc3ccccc3N)cc2)cc1`: the growth is 102%.
Still for that read-out and setting: under `CCSc1nc(-c2ccco2)n2nc(-c3ccco3)cc2n1` stands 88.8%.
Still for that read-out and setting: under `CN(C)c1ccc(-c2nc3ncc(Br)cc3o2)cc1` stands 99.9%; under `CN1CCN(c2nc3scc(-c4ccccc4)c3c(=O)[nH]2)CC1`, 107%.
As for `CC(=O)OC1Oc2cc(C)c(C)cc2-c2oc(=O)c(-c3ccccc3)cc21` (stereo not drawn), the growth was 34%.
Still for that read-out and setting: the result for `CCOC(=O)c1sc(NC(=O)COc2cccc(/C=C3\CCc4cc(OC)ccc4C3=O)c2)nc1C` reads 85.7%; that for `COc1cnc2c(c1)C(=O)c1c-2n(CCCN2CCOCC2)c(=O)c2cc(F)ccc12`, -66.9% (active); that for `CCOC(=O)CCC(=O)O[C@H]1[C@H](O[C@@H]2[C@@H](C)[C@H](O[C@H]3C[C@@](C)(OC)[C@@H](O)[C@H](C)O3)[C@@H](C)C(=O)O[C@H](CC)[C@@](C)(O)[C@H](O)[C@@H](C)C(=O)[C@H](C)C[C@@]2(C)O)O[C@H](C)C[C@@H]1N(C)C`, 96.4%.
In the case of `CNCCCn1c2c(c3ccc(F)cc3c1=O)C(=O)c1cc(OC)cnc1-2`, the growth was -57.2% (active).
The same measure, in the same setting: the result for `NC(=NCCCCCCN=C(N)/N=C(\N)Nc1ccc(Cl)cc1)/N=C(\N)Nc1ccc(Cl)cc1` reads 20.5%; that for `O=C1CSC(c2ccccc2Cl)N1c1nnc(Cn2nnc3ccccc32)o1` (stereo not drawn), 83.6%.
Take `O=C(O)CCC(=O)OC[C@@H](NC(=O)C(Cl)Cl)[C@H](O)c1ccc([N+](=O)[O-])cc1`: the growth was 88.1%.
Same read-out and setting: under `COc1ccc(-c2cc(-c3nnc(SCC(=O)Nc4ccc(C(C)=O)cc4)n3-c3ccccc3)c3ccccc3n2)cc1OC` stands 108%.
On to `C[C@H](C(=O)N[C@@H](Cc1ccc(-c2ccccc2)cc1)C(=O)NC1CC(C)(C)N(C)C(C)(C)C1)c1ccc(-c2ccccc2)c(F)c1`, for which the growth was -87.8% (active).
Turning to `O=C(O)C1C(c2ccccc2)c2ccccc2C(O)C1CO` (stereo not drawn), the growth was 97.3%.
With `CSc1nc(Nc2ccc(S(=O)(=O)Nc3ccon3)cc2)c(C#N)c(-c2ccc(Cl)cc2)n1`, the growth was 90.2%.
With `Cc1cc(C)c(C(=O)c2cccs2)c(C)c1`, the growth was 108%.
`COC(=O)C1(NC(=O)CNC(=O)OCc2ccccc2)CCCC1`: the growth is 105%.
As to `Nc1ccc(N=Nc2ccccc2)cc1[N+](=O)[O-]`, the growth was 89.9%.
With `CCOC(=O)C1=CCC(n2cc(C)c(=O)[nH]c2=O)O1` (stereo not drawn), the growth is 103%.
Turning to `C[C@@H]1C[C@@H]([C@@H](CC2CC(=O)NC(=O)C2)OC(=O)CC(=O)c2ccccc2)C(=O)[C@@H](C)C1`, the growth is 7.54% (active).
As for `OCc1n(Cc2ccc3ccccc3c2)cc[n+]1Cc1ccc2ccccc2c1`, the growth was 109%.
Regarding `COc1cnc2c(c1)C(=O)c1c-2n(CCCNC2=NCCS2)c(=O)c2cc(F)ccc12`, the growth was 6.18% (active).
For the compound `Cc1onc(-c2ccccc2Cl)c1C(=O)N[C@@H]1C(=O)N2[C@@H]1SC(C)(C)[C@@H]2C(=O)O`, the growth was 104%.
For `C[C@H]1O[C@@H](O[C@H]2[C@@H](O)C[C@H](O[C@H]3[C@@H](O)C[C@H](O[C@H]4CC[C@]5(C)C6C[C@@H](O)[C@]7(C)[C@@H](C8=CC(=O)OC8)CC[C@]7(O)C6CC[C@@H]5C4)O[C@@H]3C)O[C@@H]2C)C[C@H](O)[C@@H]1O` (stereo partly drawn), the growth was -75.8% (active).
Still for that read-out and setting: the result for `CC1CN(/N=C/c2ccc([N+](=O)[O-])o2)C(=N)O1` (stereo not drawn) reads 92.9%; that for `CC(=O)c1ccccc1NC(=O)C(C)(c1ccccc1)c1ccccc1`, 83.7%; that for `Cc1n(Cc2ccc3ccccc3c2)c2ccccc2[n+]1Cc1ccc2ccccc2c1`, 25.3%.

Another assay deals with CAKI-1 renal. Described as above. To be noted: 10 µM unless noted.
For `COc1ccc2c(c1)C(=Nc1cc(OC)c(OC)c(OC)c1)C(=O)N2`, the growth is 122%.
Consider `C[C@]12CCC(=O)C=C1CCC1C2[C@@H](O)C[C@@]2(C)C1CC[C@]2(O)C(=O)COC(=O)CCC(=O)O` (stereo partly drawn), for which the growth was 81.1%.
As to `Nc1ccccc1C#Cc1ccccc1C#Cc1ccc(OCCCCCCOc2ccc(C#Cc3ccccc3C#Cc3ccccc3N)cc2)cc1`, the growth is 91.6%.
On the same count and under the same terms, the result for `CCSc1nc(-c2ccco2)n2nc(-c3ccco3)cc2n1` reads 84.3%; that for `CN(C)c1ccc(-c2nc3ncc(Br)cc3o2)cc1`, 109%; that for `CC(=O)OC1Oc2cc(C)c(C)cc2-c2oc(=O)c(-c3ccccc3)cc21` (stereo not drawn), 24.8%.
With `CCOC(=O)c1sc(NC(=O)COc2cccc(/C=C3\CCc4cc(OC)ccc4C3=O)c2)nc1C`, the growth is 60.2%.
Regarding `CCN1CC2=C(Nc3nc(SC)[nH]c(=O)c3C2c2cc(OC)c(OC)c(OC)c2)/C(=C/c2cc(OC)c(OC)c(OC)c2)C1` (stereo not drawn), the growth is 108%.
For `CCOC(=O)CCC(=O)O[C@H]1[C@H](O[C@@H]2[C@@H](C)[C@H](O[C@H]3C[C@@](C)(OC)[C@@H](O)[C@H](C)O3)[C@@H](C)C(=O)O[C@H](CC)[C@@](C)(O)[C@H](O)[C@@H](C)C(=O)[C@H](C)C[C@@]2(C)O)O[C@H](C)C[C@@H]1N(C)C`, the growth is 93.2%.
On the same count and under the same terms, under `O=C1CSC(c2ccccc2Cl)N1c1nnc(Cn2nnc3ccccc32)o1` (stereo not drawn) stands 40.6%; under `O=C(O)CCC(=O)OC[C@@H](NC(=O)C(Cl)Cl)[C@H](O)c1ccc([N+](=O)[O-])cc1`, 89.6%; under `O=C(O)C1C(c2ccccc2)c2ccccc2C(O)C1CO` (stereo not drawn), 112%.
Turning to `CSc1nc(Nc2ccc(S(=O)(=O)Nc3ccon3)cc2)c(C#N)c(-c2ccc(Cl)cc2)n1`, the growth is 102%.
Consider `Cc1cc(C)c(C(=O)c2cccs2)c(C)c1`, for which the growth is 95.2%.
`COC(=O)C1(NC(=O)CNC(=O)OCc2ccccc2)CCCC1`: the growth is 100%.
As for `Cc1cc(C)nc(NS(=O)(=O)c2ccc(Nc3nc4nc(SCc5ccccc5)nc(-c5ccc(O)cc5)c4c(=O)[nH]3)cc2)n1`, the growth was 85.9%.
With `Nc1ccc(N=Nc2ccccc2)cc1[N+](=O)[O-]`, the growth was 66%.
For `NS(=O)(=O)c1cc2c(cc1Cl)NC=NS2(=O)=O`, the growth is 96.3%.
The same measure, in the same setting: the result for `CCOC(=O)C1=CCC(n2cc(C)c(=O)[nH]c2=O)O1` (stereo not drawn) reads 85.8%; that for `Cc1onc(-c2ccccc2Cl)c1C(=O)N[C@@H]1C(=O)N2[C@@H]1SC(C)(C)[C@@H]2C(=O)O`, 96.6%.
Consider `CC1CN(/N=C/c2ccc([N+](=O)[O-])o2)C(=N)O1` (stereo not drawn), for which the growth was 96.4%.
Take `CC(=O)c1ccccc1NC(=O)C(C)(c1ccccc1)c1ccccc1`: the growth was 108%.
